# FLuc modulator – qHTS profiling assay for firefly luciferase inhibitor/activator using purifed enzyme and Km concentrations of substrates (counterscreen for miR-21 project); Luciferin 4-monooxygenase (Photinus pyralis), P08659; purified FLuc, Km substrates, luminescence inhibition; Potency, µM (highest dose often 57.5 µM), without a hit: at the top dose activity change, negative = inhibition, most hits filed as inhibitors; 6.9% of 360,000 active; AID 588342, 2011;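 further: plate controls were vehicle for no effect and reference inhibitor for full effect; nearly all actives have a fitted effect of over 55% in size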
# Target sequence (P08659 whole entry, looked up): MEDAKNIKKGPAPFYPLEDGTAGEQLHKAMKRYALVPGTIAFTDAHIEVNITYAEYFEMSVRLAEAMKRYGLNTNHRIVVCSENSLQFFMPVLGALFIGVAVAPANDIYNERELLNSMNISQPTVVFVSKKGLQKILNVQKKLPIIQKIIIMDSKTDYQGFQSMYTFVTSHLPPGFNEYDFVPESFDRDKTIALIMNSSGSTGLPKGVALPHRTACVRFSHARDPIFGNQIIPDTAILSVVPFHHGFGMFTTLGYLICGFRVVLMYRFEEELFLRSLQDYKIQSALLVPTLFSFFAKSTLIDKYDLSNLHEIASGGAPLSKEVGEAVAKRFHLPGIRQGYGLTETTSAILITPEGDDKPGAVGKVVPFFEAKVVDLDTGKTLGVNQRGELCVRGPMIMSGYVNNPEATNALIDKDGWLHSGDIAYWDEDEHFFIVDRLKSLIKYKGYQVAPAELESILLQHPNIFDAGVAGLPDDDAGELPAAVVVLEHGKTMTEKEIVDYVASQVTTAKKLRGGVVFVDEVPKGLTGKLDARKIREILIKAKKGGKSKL
#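 Purified P. pyralis luciferase (10nM final) with 10uM D-luciferin and 10uM ATP (Km levels) in 50mM Tris acetate pH 7.5, 10mM Mg acetate, 0.01% Tween-20, 0.05% BSA; qHTS 6-point titration, ~60 µM downward; luminescence read.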
# Rab9 promoter act – qHTS Assay for Rab9 Promoter Activators | 2.8% of 320,000 active | Potency, µM (highest dose often 9.22 µM), for inactives: top-dose activation, negative = inhibition, hits mostly activators | Huh7 Rab9 promoter-luciferase reporter, luminescence, 24 h; further: % of control where 0% means no effect; nearly all actives have a fitted effect of over 60% in size
#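 Huh7 cells stably carrying a Rab9 promoter-luciferase reporter, 1500 cells per well in OP-MEM I with 10% FBS, treated with compound 24 hours at 37C. Luciferase activity read by luminescence after 10 minutes with Amplite reagent.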
# ELG1 genotox – qHTS screen for small molecules that induce genotoxicity in human embryonic kidney (HEK293T) cells expressing luciferase-tagged ELG1 | Potency, µM (titrated, usually from 46 µM), inactives show top-dose activity change, positive = activation, usual class: activators | AID 504466, 2011 | HEK293T ELG1-luciferase reporter, luminescence, 16 h | 1.3% of 330,000 active; further: % of control where 0% means no effect; nearly all actives have a fitted effect of over 60% in size
#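 Step 1: seed 2,000 HEK293T ELG1-luciferase cells per well. Step 2: add compound or DMSO, incubate 16 hr at 37 °C. Step 3: ONE-Glo, 30 min at room temperature, read luminescence.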
# SMN2 splice enh – qHTS Assay for Enhancers of SMN2 Splice Variant Expression; 2.8% of 210,000 active; AID 1458, 2008; Potency, µM (highest dose often 46.1 µM), for inactives: at the highest dose activity change, positive = activation, most hits filed as activators; HEK293 SMN2-luciferase splicing reporter, luminescence, 30-36 h; further: % of control where 0% means no effect; nearly all actives have a fitted effect of over 55% in size
#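 HEK293 cells carry an SMN2 […]–luciferase reporter in which exon 7 inclusion puts luciferase in frame. Cells were plated 10-12 h before compound addition, then incubated 30-36 h at 37C. ONE-Glo luminescence was read; sodium butyrate at 4.5 mM final served as control.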
# NPC1 promoter act – qHTS Assay for NPC1 Promoter Activators; Huh7 NPC1 promoter luciferase reporter, 24 h; Potency, µM (highest dose often 9.22 µM), inactives show top-dose activation, most hits filed as activators; 2.4% of 320,000 active; further: % of control where 0% means no effect; nearly all actives have a fitted effect of over 60% in size
#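 In 1536-well qHTS, Huh7 cells harboring an NPC1 promoter–luciferase construct received compound for 24 h; activation was quantified by luminescence following luciferase reagent addition.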
# ELG1 DNA repair – qHTS screen for small molecules that inhibit ELG1-dependent DNA repair in human embryonic kidney (HEK293T) cells expressing luciferase-tagged ELG1. HEK293T ELG1-luciferase reporter, luminescence, 16 h; DNA damage induced by 5-fluorouridine. Potency, µM (titrated, usually from 46.1 µM), inactives show at the highest dose activity change, negative = inhibition, hits mostly inhibitors. 2.3% of 330,000 active. AID 504467, 2011; further: on the % scale 0 is the no-effect control and ±100 the full control effect; nearly all actives have a fitted effect of over 55% in size
#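 Step one: seed 2,000 cells per well. Step two: pin-transfer compound or DMSO alongside 5-fluorouridine. Step three: incubate 16 hr, 37 °C, 5% CO2. Step four: add ONE-Glo, wait 30 min, read luminescence.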
# ELG1 FLuc counter – qHTS screen for small molecules that inhibit ELG1-dependent DNA repair: Hit Confirmation in Cell-Based Luciferin Assay. AID 624247, 2012. Potency, µM (top dose mostly 46.1 µM), without a hit: at the top dose activity change, negative = inhibition, usual class: inhibitors. cell-free firefly luciferase luminescence counter-screen, ViewLux. shares compounds with ELG1 DNA repair. 3% of 350 active; further: on the % scale 0 is the no-effect control and ±100 the full control effect
# ELG1-Luc inh – HTS assay for small molecules that inhibit ELG1-dependent DNA repair in human embryonic kidney (HEK293T) cells expressing luciferase-tagged ELG1: Hit Confirmation. shares compounds with ELG1 DNA repair. HEK293T ELG1-luciferase levels, luminescence; cells co-treated with 5-fluorouridine. Potency, µM (doses to about 46.1 µM), for inactives: at the top dose activity change, negative = inhibition, usual class: inhibitors. 68% of 670 active. AID 624248, 2012; further: on the % scale 0 is the no-effect control and ±100 the full control effect; nearly all actives have a fitted effect of over 55% in size
# ELG1 MMS Luc – MMS-stimulated human ELG1 repair inhibition, confirmed. shares compounds with ELG1 DNA repair. HEK293T luciferase-tagged ELG1 level, MMS stimulated. Potency, µM (titrated, usually from 46.1 µM), inactives show at the highest dose activity change, negative = inhibition, usual class: inhibitors. 53% of 670 active; further: on the % scale 0 is the no-effect control and ±100 the full control effect; nearly all actives have a fitted effect of over 60% in size
# ELG1 5-FU – qHTS screen for small molecules that inhibit ELG1-dependent DNA repair: Hit Confirmation with 5FU Viability. shares compounds with ELG1 DNA repair. cell viability with 5-FU, ELG1-dependent repair. Potency, µM (highest dose often 46.1 µM), inactives show top-dose activity change, negative = viability loss, most hits filed as cytotoxic. 670 tested, under 10 active. AID 624250, 2012;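 further: ELG1-luc HEK293T cells cotreated with 5-fluorouridine at 10 µM final; viability measured 16 h after compound addition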
# ELG1 MMS viab – qHTS screen for small molecules that inhibit ELG1-dependent DNA repair: Hit Confirmation with MMS Viability. Potency, µM (top dose mostly 46.1 µM), for the others: top-dose activity change, negative = viability loss, hits mostly cytotoxic. Cell viability with MMS, ELG1-dependent DNA repair. shares compounds with ELG1 DNA repair. 33% of 670 active;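 further: ELG1-luc HEK293T cells co-treated with 10 µM MMS; viability read 16 h after compound addition; on the % scale 0 is the no-effect control and ±100 the full control effect; nearly all actives have a fitted effect of over 60% in size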
# Cell viab unstim – qHTS screen for small molecules that inhibit ELG1-dependent DNA repair: Hit Confirmation with Unstimulated Viability Assay | shares compounds with ELG1 DNA repair | cell viability counter-screen, unstimulated, luminescence | Potency, µM (titrated, usually from 45.9 µM), without a hit: at the top dose activity change, negative = loss of viability, actives largely listed as cytotoxic | 8% of 900 active | AID 624252, 2012;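 further: compound exposure lasted 16 hours before reading; on the % scale 0 is the no-effect control and ±100 the full control effect; nearly all actives have a fitted effect of over 55% in size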
# FLuc enzyme – qHTS screen for small molecules that inhibit ELG1-dependent DNA repair: Hit Confirmation in Biochemical Luciferin Assay; shares compounds with ELG1 DNA repair; purified firefly luciferase, luminescence counter-screen; Potency, µM (doses to about 57.5 µM), for the others: top-dose activity, negative = inhibition, usual class: inhibitors; 10% of 350 active; AID 624253, 2012; further: on the % scale 0 is the no-effect control and ±100 the full control effect
# * marks the source's active call; other numbers are inactive results; ? = inconclusive; · = not tested or not shown; [ ] = another dose, or the depositor's remark. Rows were chosen to be rich in hits. Some 9.2% of all compounds tested hit in one or more screens of this group. The call rests on the fitted dose curve; in most records, active means well fitted curve in the direction sought with a large enough effect; inconclusive means small, poorly fitted or top-dose-only effect, or another doubt; inactive means no such curve, though single readings can be large; an effect the other way counts as inactive or inconclusive. Potency means the concentration at half of the fitted maximal effect.
SMILES,FLuc modulator,Rab9 promoter act,ELG1 genotox,SMN2 splice enh,NPC1 promoter act,ELG1 DNA repair,ELG1 FLuc counter,ELG1-Luc inh,ELG1 MMS Luc,ELG1 5-FU,ELG1 MMS viab,Cell viab unstim,FLuc enzyme
CCOC(=O)Cc1ccc(NC(=O)Nc2cccc(OCc3cc(=O)n4cc(C)ccc4n3)c2)cc1,-5%,·,·,·,·,·,·,·,·,·,·,·,·
O=C(O)c1cccc(Nc2nc(N3CCOCC3)nc(N3CCOCC3)n2)c1,3%,-8%,-6%,23%,-5%,-1%,21%,0%,23%,-1%,-4%,-7%,-9%
COC(=O)Nc1nc2ccc(C(=O)c3cccs3)cc2[nH]1,·,-8%[46.1 µM],·,-7%,?,·,·,·,·,·,·,-10%,·
CCOCCCNC(=O)c1ccc2nc(-c3ccc(OC)c(OC)c3)c(-c3ccc(OC)c(OC)c3)nc2c1,-1%,-1%,-7%,·,-5%,1.5µM*,·,0.44µM*,?,?,?,?,·
COC(=O)c1ccc2c(=O)n(CCCCCC(=O)N3CCN(c4ccccc4)CC3)c(=O)[nH]c2c1,-12%,-2%,-32%,-27%,-2%,7.3µM*,22µM*,8.9µM*,7.9µM*,?,10µM*,20µM*,-2%
CC(C)=NNC(=O)C1=NNC(=O)C1,6%,0%,0%,·,-2%,-10%,·,·,·,·,·,·,·
OCC1OC(n2cnc3c(=S)nc[nH]c32)C(O)C1O (configuration not stated),·,·,·,-38%,·,·,9%,?,?,?,?,6.3µM*,1%

# Compound activity deposited in PubChem by National Center for Advancing Translational Sciences (NCATS).
